Data on four molecules can be found in PubChem BioAssay (EPA / NIEHS).

Assay [1] is described as follows: CEETOX_H295R_ESTRONE_noMTC: CeeTox H295R High-throughput Steroidogenesis Assay for Estrone, maximum tolerated concentration (MTC) filtered results only (AID 2283921). To be noted: actives raise or lower the signal. The gist of the method:
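H295R cells prestimulated 48 h with 10 uM forskolin, then exposed 48 h to chemical in 0.1% DMSO; medium estrone measured by HPLC-MS/MS after MTBE extraction and dansyl derivatization, fitted bidirectionally versus DMSO without MTT-based MTC filtering.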

Assay [2] deals with PGR (gene 5241) (UniProt P06401). Briefly: TOX21_PR_BLA_Followup_Agonist_ratio: Tox21 HEK293 Progesterone Receptor (PR) Agonism Beta-lactamase Follow-Up Assay, Ratio (AID 2283933; active = hit-call score of the fitted dose curve at least 0.9, where 1 is the maximum). The gist of the method:
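PR-UAS-bla HEK293T cells (GAL4-UAS beta-lactamase reporter) in medium with 2% charcoal-stripped FBS received compounds after 6 hr at 37C, then incubated 16 hr. LiveBLAzer FRET substrate added, 2 hr room temperature; cleaved/uncleaved (ch2/ch1) ratio fitted upward versus DMSO.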

Assay [3] shares this target. Put plainly: TOX21_PR_LUC_Followup_Agonist: Tox21 HEK293 Progesterone Receptor (PR) Agonism Luciferase Follow-Up Assay (AID 2283937). The method in brief: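 HEK293-PR-A-luc cells, pre-cultured 5 days in medium with 10% charcoal-stripped FBS, were seeded at 3,000 cells/well, rested 5 h at 37C, then exposed to compounds 16 h at 37C; luciferase read by ONE-Glo luminescence after 30 min.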

In assay [4] the target is Thyroid hormone receptor alpha (Rattus norvegicus) + Thyroid hormone receptor beta (Rattus norvegicus) (UniProt P18113+P63059). Put plainly: TOX21_TR_LUC_GH3_Agonist_Followup: Tox21 GH3 Thyroid Hormone Receptor Agonism Luciferase Follow-Up Assay (AID 2283939; active = hit-call score of the fitted dose curve at least 0.9, where 1 is the maximum). The gist of the method: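 Rat GH3 cells (1,500/well) in serum-free assay medium, treated with 15-point series, 92 uM to 5 nM final, for 24 h at 37C. Luciferase via ONE-Glo luminescence; gain of signal fitted against DMSO, T3 positive control.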
Sequence of Thyroid hormone receptor alpha (Rattus norvegicus) + Thyroid hormone receptor beta (Rattus norvegicus) (P63059 whole entry, looked up): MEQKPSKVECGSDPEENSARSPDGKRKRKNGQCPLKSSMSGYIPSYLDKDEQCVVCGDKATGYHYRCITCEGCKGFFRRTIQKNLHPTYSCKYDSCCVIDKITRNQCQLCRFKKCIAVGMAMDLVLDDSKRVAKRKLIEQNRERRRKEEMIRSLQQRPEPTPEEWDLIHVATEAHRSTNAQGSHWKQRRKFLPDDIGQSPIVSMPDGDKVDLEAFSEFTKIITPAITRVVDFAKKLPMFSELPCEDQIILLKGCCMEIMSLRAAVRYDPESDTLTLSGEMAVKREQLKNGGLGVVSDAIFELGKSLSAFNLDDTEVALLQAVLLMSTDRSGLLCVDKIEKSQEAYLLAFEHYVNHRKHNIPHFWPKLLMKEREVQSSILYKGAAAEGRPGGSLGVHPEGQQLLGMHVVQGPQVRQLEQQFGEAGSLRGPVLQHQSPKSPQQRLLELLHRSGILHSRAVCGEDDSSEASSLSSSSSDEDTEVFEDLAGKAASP
Sequence of Thyroid hormone receptor alpha (Rattus norvegicus) + Thyroid hormone receptor beta (Rattus norvegicus) (P18113 whole entry, looked up): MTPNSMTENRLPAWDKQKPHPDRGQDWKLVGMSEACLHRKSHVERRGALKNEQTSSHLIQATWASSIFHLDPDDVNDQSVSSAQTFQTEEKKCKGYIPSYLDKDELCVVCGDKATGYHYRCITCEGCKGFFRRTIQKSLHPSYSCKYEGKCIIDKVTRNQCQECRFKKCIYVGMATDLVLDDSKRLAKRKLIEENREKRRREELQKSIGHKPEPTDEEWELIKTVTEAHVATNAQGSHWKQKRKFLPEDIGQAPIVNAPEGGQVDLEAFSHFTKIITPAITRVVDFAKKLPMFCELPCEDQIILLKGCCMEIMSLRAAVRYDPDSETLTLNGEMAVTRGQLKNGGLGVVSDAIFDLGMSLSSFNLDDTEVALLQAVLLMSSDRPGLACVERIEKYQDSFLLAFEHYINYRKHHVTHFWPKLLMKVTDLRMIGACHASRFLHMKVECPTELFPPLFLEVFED

Inconclusive results are not listed. Activity calls are given as the source filed them. Rule for the calls, unless noted: active = hit-call score of the fitted dose curve at least 0.9, where 1 is the maximum; inactive = score below 0.9.

Sequence of PGR (gene 5241) (P06401 whole entry, looked up, the tested form may be a part): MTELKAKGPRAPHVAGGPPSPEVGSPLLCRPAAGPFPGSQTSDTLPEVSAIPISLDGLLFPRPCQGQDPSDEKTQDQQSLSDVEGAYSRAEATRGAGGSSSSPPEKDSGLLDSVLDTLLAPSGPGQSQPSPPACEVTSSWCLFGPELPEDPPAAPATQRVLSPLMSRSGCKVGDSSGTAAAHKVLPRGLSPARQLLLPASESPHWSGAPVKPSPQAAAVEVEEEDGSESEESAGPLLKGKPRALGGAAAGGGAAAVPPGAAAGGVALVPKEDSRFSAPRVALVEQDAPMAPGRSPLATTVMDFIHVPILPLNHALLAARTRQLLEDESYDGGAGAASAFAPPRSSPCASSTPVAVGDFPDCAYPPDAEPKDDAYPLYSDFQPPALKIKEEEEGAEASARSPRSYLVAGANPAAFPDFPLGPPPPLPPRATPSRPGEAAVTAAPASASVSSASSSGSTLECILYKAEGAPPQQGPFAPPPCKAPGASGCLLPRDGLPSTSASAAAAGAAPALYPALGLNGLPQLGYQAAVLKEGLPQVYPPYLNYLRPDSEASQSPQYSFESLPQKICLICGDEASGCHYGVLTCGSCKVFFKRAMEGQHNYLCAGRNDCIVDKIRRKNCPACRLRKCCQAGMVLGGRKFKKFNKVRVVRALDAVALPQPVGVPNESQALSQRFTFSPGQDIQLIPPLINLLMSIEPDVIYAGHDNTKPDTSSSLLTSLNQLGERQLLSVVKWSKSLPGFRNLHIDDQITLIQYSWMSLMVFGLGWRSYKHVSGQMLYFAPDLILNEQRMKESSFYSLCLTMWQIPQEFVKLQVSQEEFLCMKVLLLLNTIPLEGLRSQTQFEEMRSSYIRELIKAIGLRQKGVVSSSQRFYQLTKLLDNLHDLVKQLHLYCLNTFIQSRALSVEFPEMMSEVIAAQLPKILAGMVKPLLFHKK

Consider `Cc1oc(-c2ccccc2)nc1CCOc1cccc2c1ccn2CCC(=O)O`, for which the result in assay [1] was inactive.

Take `CCOc1ccc2c(c1)C(C)=CC(C)(C)N2`: the result in the assay with PGR (gene 5241) [2] and with PGR (gene 5241) [3] was inactive.

Regarding `CCc1c(C(=O)NN2CCCCC2)nn(-c2ccc(Cl)cc2Cl)c1-c1ccc(Br)cc1`, the outcome with PGR (gene 5241) [2] and with PGR (gene 5241) [3] was inactive.

In the case of `CCCCCCCCCCC`, in assay [4], the outcome was inactive.
